Reference: PubChem BioAssay

Assay: EMT-state selective cytotoxicity in co-culture – imaging, PC-3E GFP, TEM4-18 mCherry, primary screen (AID 1345086);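 also: cells exposed to compound for 72 h before imaging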
Conditions: PC-3E GFP / TEM4-18 mCherry co-culture, imaging cell counts; measured here: mesenchymal TEM4-18 mCherry cell survival; at 1 µM

Structure (SMILES) | normalised cell number
O=C1CC[C@@]2(O)[C@H]3Cc4ccc(O)c5c4C2(CCN3CC2CC2)[C@H]1O5 | 1.26
C=C[C@H]1CN2CC[C@H]1C[C@@H]2[C@@H](OC(=O)OCC)c1ccnc2ccc(OC)cc12 | 0.77
CC1(C)C(=O)C=C[C@@]2(C)C1=C(O)C(=O)[C@]1(C)C2CC[C@@]2(C)[C@H](c3ccoc3)C[C@H]3O[C@]321 (some centres not stated) | 1.19
COc1cccc([C@]2(O)CCCC[C@H]2CN(C)C)c1 | 1.5
CC1CC[C@]2(NC1)O[C@H]1CC3C4CC[C@H]5C[C@@H](O)CC[C@]5(C)C4CC[C@]3(C)[C@H]1[C@@H]2C (some centres not stated) | 0.89
CC(=O)O[C@H]1C[C@@H](OC(C)=O)C(C)(C)C2C[C@@H](OC(C)=O)[C@]3(C)C(CC[C@@]4(C)[C@H](c5ccoc5)C(=O)[C@H]5O[C@]543)[C@]21C (some centres not stated) | 1.12
NC1C[C@H]1c1ccccc1 (some centres not stated) | 1.22
CC1(C)C(=O)C=C[C@@]2(C)C1C[C@@H](O)[C@]1(C)C2CC[C@@]2(C)[C@H](c3ccoc3)OC(=O)[C@H]3O[C@]321 (some centres not stated) | 0.95
COC[C@]12CN(C=O)C3[C@@H]4[C@H](OC)C1[C@]3(C1CC3(O)C(OC)C(O)C4(OC(C)=O)C1C3OC(=O)c1ccccc1)[C@@H](OC)C[C@H]2O (some centres not stated) | 1.06
CNC(C)[C@H](O)c1ccccc1 (some centres not stated) | 1.35
C[C@@H]1O[C@@H](O[C@H]2C[C@@H](O)[C@]3(CO)C4C(CC[C@]3(O)C2)[C@@]2(O)CC[C@H](C3=CC(=O)OC3)[C@@]2(C)C[C@H]4O)[C@H](O)[C@H](O)[C@H]1O (some centres not stated) | 0.02
CC(C)C[C@@H](CN)CC(=O)O | 1.27
